Experimental data from the supplement of paper PMC7801607.

Tested on: Plasmodium falciparum NF54 asexual blood stage
Test: % inhibition of asexual blood stage proliferation (pLDH); higher = more inhibition
Conditions: 2 µM; 72 h
Summary of the method: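 Ring-stage cultures of Plasmodium falciparum NF54 at 1% haematocrit and 2% parasitaemia were treated with compound at 2 or 20 µM in 96-well plates and kept for 72 h at 37 °C under 4% CO2, 3% O2 and 93% N2. Parasite survival was measured by the parasite lactate dehydrogenase assay, read colorimetrically at 620 nm. Percent inhibition of asexual proliferation was calculated relative to control wells, and the screen was carried out on two separate occasions.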

| SMILES | % inhibition of asexual blood stage proliferation [%] |
| --- | --- |
| Clc1cc2nc(C3CCNCC3)n(Cc3ccc(CNCCc4cnc[nH]4)cc3)c2cc1Cl | 27.7 |
| O=c1cc(OCc2ccccc2)ccn1Cc1ccccc1 | 6.62 |
| Cc1cc(CCCOc2c(C)cc(-c3noc(C(F)(F)F)n3)cc2C)on1 | 44.6 |
| CCC(C)n1ncn(-c2ccc(N3CCN(c4ccc(OCC5COC(Cn6cncn6)(c6ccc(Cl)cc6Cl)O5)cc4)CC3)cc2)c1=O (stereo not drawn) | 10.1 |
| O=C(O)c1ccccc1Sc1ncnc2sc3c(c12)CCC3 | -19.5 |
| Cc1nc(Nc2ccc(F)cc2)nc(N2CCc3ccccc3C2C)c1C (stereo not drawn) | 49.6 |
| NC(=O)c1nccn([C@@H]2O[C@H](CO)[C@@H](O)[C@H]2O)c1=O | 11.7 |
| Nc1nc(F)nc2c1ncn2[C@H]1O[C@@H](CO)[C@H](O)[C@@H]1O | 67.3 |
| NC(=S)N/N=C/c1ncccc1N | 73.5 |
| CCCC1(C2CC2)c2cc(Cl)ccc2NC(=O)N1C (stereo not drawn) | 18 |
| COc1cc(C(C(=O)NC2CCCCC2)N(C(=O)Cc2c[nH]c3ccccc23)c2ccc(C(C)C)cc2)cc(OC)c1OC (stereo not drawn) | 22.1 |
| Oc1cccc(C(Nc2nccs2)c2ccc3cccnc3c2O)c1 (stereo not drawn) | 80 |
| COc1ccc(C)cc1NC(=O)c1ccc(S(=O)(=O)N2CCCCC2)cc1 | 1.42 |
| CCC[C@H](NC(=O)[C@@H]1[C@H]2CCC[C@H]2CN1C(=O)[C@@H](NC(=O)[C@@H](NC(=O)c1cnccn1)C1CCCCC1)C(C)(C)C)C(=O)C(=O)NC1CC1 | 49.1 |
| O=C(CSc1nnc(Br)n1-c1ccc(C2CC2)c2ccccc12)Nc1ccc(C(=O)O)cc1Cl | 3.71 |
| CC(C)(C)c1ccc(C(Cn2cccc(C(F)(F)F)c2=O)NC2Cc3ccccc3C2)cc1 (stereo not drawn) | 32.7 |
| O=C1NC(=O)C(Br)=C1Br | 42.2 |
| CC(C)Nc1nc2cc(Cl)c(Cl)cc2n1[C@H]1O[C@@H](CO)[C@H](O)[C@@H]1O | 66.8 |
| C=C[C@]1(C)C[C@@H](OC(=O)CS[C@@H]2C[C@H]3CC[C@@H](C2)N3C)[C@]2(C)[C@H](C)CC[C@]3(CCC(=O)[C@H]32)[C@@H](C)[C@@H]1O | 68.8 |

| SMILES | % inhibition of asexual blood stage proliferation [%] |
| --- | --- |
| CCCCCCC1c2ccc(O)cc2Oc2cc(O)ccc21 | -7.32 |
| O=C(NCc1ncc(C(F)(F)F)cc1Cl)c1c(Cl)cccc1Cl | 18.8 |
| CN(C)CCNC(=O)c1cccc2cccnc12 | 9.84 |
| CC(C)CCN1C(=O)C(C2=NS(=O)(=O)c3cc(NS(C)(=O)=O)ccc3N2)=C(O)[C@@H]2[C@H]3CC[C@H](C3)[C@@H]21 | 37.2 |
| CC(C)(C)c1ccc(C(=O)NC(=O)N2CCCc3ccccc32)cc1 | -6.14 |
| Cc1nc2ccc(Oc3ccccc3)cc2c2c1CCN2CCc1ccccc1 | 75.9 |
| Cc1c(OCC(F)(F)F)ccnc1CS(=O)c1nc2ccccc2[nH]1 (stereo not drawn) | 71.5 |
| O=C(CP(=O)(O)O)NCCc1cccc(Oc2ccccc2)c1 | 30.7 |
| N[C@@H]1CN(c2c(F)cc3c(=O)c(C(=O)O)cn([C@@H]4C[C@@H]4F)c3c2Cl)CC12CC2 | 36.2 |
| CCOC(=O)Nc1cc(NC(C)CC(C)CN(CC)CC)c2nc(-c3ccccc3)c(-c3ccccc3)nc2n1 (stereo not drawn) | 37.7 |
| O=S(=O)(NCB(O)O)c1cc2c(Cl)ccc(Cl)c2s1 | -17.5 |
| CN(C)CC(=O)Nc1ccc2[nH]c(=O)c3ccccc3c2c1 | 24.3 |
| Cc1nc(-c2ccc(C3N(C)c4ccc(F)cc4C(=O)N3c3ccccc3)s2)cs1 (stereo not drawn) | 15.3 |
| CCc1cc(Nc2cc(=O)n(CCN3CCN(C(=O)c4ccccc4)CC3)c(=O)[nH]2)ccc1C | -6.84 |
| CCOC(=O)N[C@@H]1CC[C@@H]2[C@@H](C1)C[C@H]1C(=O)O[C@H](C)[C@H]1[C@H]2/C=C/c1ccc(-c2cccc(F)c2)cn1 | 42.6 |
| O=C(N[C@H](Cc1cccc2ccccc12)C(=O)NCCc1c[nH]cn1)C1Cc2ccccc2C1 | 23 |
| Cc1nc(N(C)C(=O)Cc2ccc(-c3ccccn3)cc2)sc1S(N)(=O)=O | -8.1 |
| COc1ccc(C[C@@H](C)[C@@H](C)Cc2ccc(OC)c(OC)c2)cc1OC | 13.7 |
| Nc1nnnn1CCOc1c2[nH]c3ccc(Cl)cc3c2cc2c1[nH]c1ccc(Cl)cc12 | 11.9 |
